Bioassay records (PubChem)
DT40 TDP1 CPT – DT40-hTDP1 cell growth loss with CPT. chicken DT40 Tdp1-/-;hTDP1 cells + 20 nM CPT, ATP luminescence, 48 h. Potency, µM (doses to about 46.2 µM), for the others: at the highest dose activity change, negative = growth inhibition, hits mostly inhibitors. 420,000 tested, 12% active. AID 686979; further: potency means the concentration at half of the fitted maximal effect; on the % scale 0 is the no-effect control and ±100 the full control effect; nearly all actives have a fitted effect of over 55% in size
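Cell growth measured by CellTiter-Glo luminescence after a minimum 48 h, 37 C compound exposure with 20 nM CPT in Tdp1-knockout DT40 cells stably expressing hTDP1, seeded 400/well; qHTS titration format.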
ClpP mod – qHTS Assay for Activators of ClpP; ATP-dependent Clp protease proteolytic subunit (Bacillus subtilis (strain 168)), P80244; purified B. subtilis ClpP, FRET peptide cleavage, 20 min; Potency, µM (top dose mostly 57.5 µM), for inactives: at the highest dose activity change, negative = active; 340,000 tested, 1.9% active; AID 651965, 2013; active means well fitted falling curve with a large enough effect; inconclusive means small, poorly fitted or top-dose-only effect; inactive means no such curve, though single readings can be large or run the other way; further: potency means the concentration at half of the fitted maximal effect; the source files actives as falling curves though it sought activators and does not explain the sign; nearly all actives have a fitted effect of over 65% in size
Target sequence (P80244 whole entry, looked up): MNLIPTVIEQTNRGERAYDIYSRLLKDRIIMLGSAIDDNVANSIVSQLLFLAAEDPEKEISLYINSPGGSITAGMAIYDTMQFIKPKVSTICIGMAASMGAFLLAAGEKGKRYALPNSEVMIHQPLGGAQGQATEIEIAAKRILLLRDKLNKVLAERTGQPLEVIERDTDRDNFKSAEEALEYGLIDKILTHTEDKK
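ClpP 10 microg/mL final, pH 8 Tris/KCl buffer with BSA, glycerol, Tween-20; compound pinned in; FRET-FV substrate; RT 20 min; Ex320/Em430; ΔFRET vs ADEP 5.8 microM, DMSO, no enzyme.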
IL-1B inflam inh – inflammasome signaling inhibition, IL-1 beta readout | THP-1 LPS/ATP IL-1B secretion, AlphaLISA, 16 h; active compounds read low | AID 743279 | 360,000 tested, 4.7% active | activity change, % at 57.5 µM; in the data active means activity change below about -50%; inconclusive means mostly about -30% to -49%; further: on the % scale 0 is the no-effect control and ±100 the full control effect
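THP-1 cells pretreated 1 hr with compounds (up to 57.5 uM final), then stimulated with LPS (250 ng/mL final) plus ATP (1.25 mM final); secreted IL-1B measured by AlphaLISA after 16 hr, decreased signal indicating inhibition.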
DRD3 agonist – activates the human D3 dopamine receptor; max activation, %; P35462; 410,000 tested, 0.58% active; D3R DiscoveRx beta-arrestin cells, luminescence, 90 min; in the data active means max activation above about 30%; further: 0% is about no effect
Target sequence (P35462 whole entry, looked up): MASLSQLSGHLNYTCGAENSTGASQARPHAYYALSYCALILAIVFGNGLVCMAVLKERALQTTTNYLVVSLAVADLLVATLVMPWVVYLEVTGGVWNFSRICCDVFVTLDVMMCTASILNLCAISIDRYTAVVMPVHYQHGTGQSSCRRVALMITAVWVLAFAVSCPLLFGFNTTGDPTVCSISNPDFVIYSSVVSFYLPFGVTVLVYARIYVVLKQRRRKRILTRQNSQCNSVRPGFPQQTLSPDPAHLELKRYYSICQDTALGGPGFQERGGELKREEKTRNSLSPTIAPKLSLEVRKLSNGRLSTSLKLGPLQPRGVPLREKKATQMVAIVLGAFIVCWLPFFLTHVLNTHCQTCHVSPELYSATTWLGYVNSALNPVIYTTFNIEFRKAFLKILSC
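Cells at 1500/well, incubated overnight, then treated with pinned compounds (dopamine as control) for 90 min at 37 degrees C. DiscoveRx reagent added for 30 - 60 minutes at room temperature; luminescence read.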
DT40 TDP1 no CPT – qHTS for Inhibitors of human tyrosyl-DNA phosphodiesterase 1 (TDP1): qHTS in cells in absence of CPT. Potency, µM (doses to about 46.2 µM), for the others: at the highest dose activity change, negative = growth inhibition, usual class: inhibitors. 420,000 tested, 15% active. AID 686978, 2013. DT40 Tdp1-/- hTDP1 cells, no CPT, ATP luminescence, 48 h; further: potency means the concentration at half of the fitted maximal effect; on the % scale 0 is the no-effect control and ±100 the full control effect; nearly all actives have a fitted effect of over 55% in size
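Chicken DT40 Tdp1-/- cells complemented with human TDP1, screened without camptothecin (DMSO vehicle only), 400 cells/well. Compounds pin-transferred, cells incubated at 37 °C for at least 48 hr. Growth read as ATP-dependent luminescence (CellTiter-Glo, 30 min at RT).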
DRD3 antagonist – D3 dopamine receptor (human) antagonism; P35462; D3R cells, DiscoveRx beta-arrestin luminescence, antagonist mode; active compounds read low; max response, negative = inhibition, %; 360,000 tested, 2.5% active; in the data active means max response below about -50%; inconclusive means no clear call, values can overlap the other calls; further: on the % scale 0 is the no-effect control and ±100 the full control effect
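Cells plated overnight at 1500 cells/well, then exposed to library compounds with dopamine controls for 90 minutes at 37 degrees C. DiscoveRx reagent added for 30–60 minutes at room temperature; luminescence read, quantitative HTS format.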
* marks the source's active call; other numbers are inactive results; ? = inconclusive; nt = no result given. Only some compounds are listed: those with a hit (about 21% of all), similar ones and a draw of the others. Unless noted, the call rests on the fitted dose curve; in most records, active means well fitted inhibition curve with a large enough effect; inconclusive means small, poorly fitted or top-dose-only effect; inactive means flat fitted curve, though single readings scatter.

SMILES | DT40 TDP1 CPT | ClpP mod | IL-1B inflam inh | DRD3 agonist | DT40 TDP1 no CPT | DRD3 antagonist
Cc1ccc(CNc2ncc(-c3ccc4c(c3)OCO4)n2C)cc1 | ? | ? | -9 | -1 | 21µM* | 25
Cc1ccc(N(CC(=O)NCc2ccc3c(c2)OCO3)C(=O)c2csnn2)cc1 | -4% | nt | -6 | -11 | -20% | -19
CC(=O)c1c(C)nn(CC(O)COc2ccc3ccccc3c2)c1C (stereo unspecified) | ? | 0% | -14 | 2 | 26µM* | 10
CC(=O)N1CCc2cc(Br)cc(S(=O)(=O)NCCc3ccc(Cl)cc3)c21 | 1% | -13% | nt | 0 | 13% | nt
COc1ccc(O)c(/C=N/Nc2nc(C)cc(-c3ccccc3)n2)c1 | ? | nt | 33 | 3 | ? | -1
COc1ccc(N2CCN(C(=O)c3ccccc3)CC2)c([N+](=O)[O-])c1 | -11% | nt | -6 | 2 | -24% | -14
Nc1nc(N)nc(-c2ccc(Cl)cc2)n1 | ? | -15% | -8 | 1 | ? | 6
COc1ccc(-n2c(C)c([N+](=O)[O-])c3ccc(O)c(CN4CCCCC4)c32)cc1 | 16µM* | -2% | -68* | -15 | ? | ?
CC(=O)OCc1cnc(C)c2oc(=O)c(C(=O)Nc3cc(F)ccc3C)cc12 | 5% | -2% | nt | 4 | -3% | nt
CCOc1ccc(NC2=C(Cl)C(=O)N(Cc3ccccc3)C2=O)cc1 | ? | 0% | ? | -7 | ? | -9
O=C(O)CC/C(=N/Nc1ncc(C(F)(F)F)cc1Cl)C(=O)O | -5% | nt | 30 | 2 | 3% | 3
Cn1c(=O)c2c(nc(N3CCOCC3)n2Cc2ccccc2)n(C)c1=O | ? | 1% | nt | 4 | 26µM* | nt
COc1ccc(-n2ccc(=O)c(C(=O)O)n2)c(OC)c1 | 31% | nt | 70 | 0 | 1% | 0
C(=N\Nc1cc(N2CCCCC2)ncn1)/c1ccco1 | -11% | -1% | -12 | 7 | -28% | -7
COc1ccc(CN2CCOc3ccc(CN4CCC(Oc5cccnc5)CC4)cc3C2)cc1 | 21µM* | nt | nt | nt | -29% | nt
CCOc1cccc(/C=N/Nc2ccc(S(=O)(=O)N(CC)CC)cn2)c1O | 0.16µM* | 1% | 52 | 0 | 0.58µM* | -11
COC(=O)CN1C(=O)[C@H]2[C@@H](c3ccc(C)o3)N3C(=O)CN(CCO)C(=O)[C@@]3(Cc3ccccc3)[C@H]2C1=O | -1% | -2% | 47 | -4 | -5% | 0
O=C(Cn1c(=O)n(Cc2ccco2)c(=O)c2ccccc21)Nc1ccc(Cl)cc1Cl | ? | -1% | nt | -4 | ? | nt
Cc1ccc(S(=O)(=O)N(C)C)cc1NC(=S)NC(C)CCC(C)C (stereo unspecified) | 23µM* | 0% | 18 | -15 | 21µM* | 2
Cc1cc(C)cc(NC(=O)CN2C(=O)c3ccccc3Sc3ncccc32)c1 | ? | -1% | nt | -7 | ? | nt
COc1ccc(NC(=O)N(CCc2ccccc2)Cc2cc3c(C)cc(C)cc3[nH]c2=O)cc1 | ? | -6% | -14 | -4 | ? | -20
COC(=O)c1ccc(C(=O)OC)c(NC(=O)C(C)(C)C)c1 | 1% | nt | 6 | 0 | -6% | 5
COC(=O)c1ccc(CNC(=O)c2ccc(OCC(=O)N3CCOCC3)c(OC)c2)cc1 | 4% | nt | -16 | -28 | -21% | -20
O=C1CC(c2ccc3c(c2)OCCO3)Oc2ccccc21 (stereo unspecified) | ? | 1% | -12 | 6 | -20% | -4
Clc1ccccc1-c1cnc2sc(NCc3ccc4c(c3)OCO4)nn12 | ? | 0% | -6 | 3 | 15µM* | 99
SMILES | DT40 TDP1 CPT | ClpP mod | IL-1B inflam inh | DRD3 agonist | DT40 TDP1 no CPT | DRD3 antagonist
COc1cc(NC(=O)c2ccc(-c3cccc([N+](=O)[O-])c3)o2)ccc1NC(=O)C(C)C | ? | 3% | 10 | 0 | 21µM* | 21
O=C(CSc1nc2ccccc2nc1Cc1ccccc1)Nc1ccc2c(c1)OCO2 | ? | 1% | nt | 7 | ? | nt
O=C(Nc1nc(-c2cc(F)ccc2F)cs1)C1=NN(c2ccccc2)C(=O)CC1 | ? | nt | 67 | 7 | ? | 47
S=C(NCCCN1CCOCC1)N1CCN(c2nc(-c3ccccc3)cs2)CC1 | ? | nt | -87* | -4 | 23µM* | -24
O=C(Cc1ccccc1F)Nc1nc(-c2ccc(F)cc2)cs1 | 8.2µM* | nt | -94* | 10 | 5.8µM* | 38
CC/C=C\C[C@H]1C(=O)CC[C@@H]1CC(=O)O | 0% | nt | nt | nt | 0% | nt
CN(CC(=O)Nc1ccccc1Cl)C(=O)c1ccc(Cl)c(S(=O)(=O)N2CCCCCC2)c1 | -15% | nt | -3 | -7 | ? | -4
COc1ccc(Cl)cc1NC(=O)CSc1cn(CC(=O)N2CCCC2)c2ccccc12 | 12µM* | 0% | nt | -16 | 3.3µM* | nt
Cc1ccc2c(c1)C=CC(C)N2C(=O)c1ccccc1 (stereo unspecified) | ? | 2% | 41 | 7 | 16µM* | -14
COc1ccc(N2CCN(C(=O)c3ccc(Br)cc3)CC2)c([N+](=O)[O-])c1 | ? | nt | -18 | -1 | 18µM* | -7
O=c1c(C=Nc2ccc(Oc3ccccc3)cc2)c[nH]n1-c1cccc(Cl)n1 | ? | 3% | 13 | 1 | ? | -56*
Cc1ccc(C)c(Cn2c(=O)n(C)c(=O)c3sccc32)c1 | -19% | -1% | 36 | -4 | ? | 4
Cc1cccc(NC(=O)[C@H](NC(=O)[C@@H]2Cc3ccccc3CN2)c2ccccc2)c1 | -23% | 1% | -10 | -20 | 1% | -89*
CCc1cccc(NC(=O)C2CCC(CNS(=O)(=O)c3ccc(Br)s3)CC2)c1 (stereo unspecified) | ? | 2% | nt | -16 | ? | nt
CCOc1ccc([C@@H]2CC=C(C(=O)O)[C@H](c3ccc(Cl)cc3)N2S(=O)(=O)c2ccc(C)cc2)cc1 | -15% | -3% | 43 | -30 | -25% | -73*
COc1ccc(-c2cc(C(F)(F)F)n3nc(C(=O)Nc4cccc(C(F)(F)F)c4)c(Br)c3n2)cc1 | 13µM* | -1% | nt | 3 | ? | nt
COc1ccc(NC(C)C(=O)N/N=C/c2ccccc2OCc2cccc(Br)c2)cc1 (stereo unspecified) | ? | nt | -64* | -2 | ? | -5
Cc1nc2nncn2c(NCc2ccc(Cl)cc2)c1C | 2.6µM* | -3% | nt | 4 | 0.82µM* | nt
